# Experimental data taken from PubChem BioAssay (EPA / NIEHS).
# Active and inactive are the calls of the source. How the source made its calls: active means hit-call score of the fitted dose curve at least 0.9, where 1 is the maximum; inactive means score below 0.9.
# Tests used:
# Conditions in all cases: mRNA level, 48 h; actives raise or lower the signal
# [1] = read-out: ATP-citrate lyase (ACLY), ACLY (gene 47); experiment: LTEA_HepaRG_ACLY: Life Technologies and Expression Analysis (LTEA) Assay for ATP-citrate lyase (ACLY) using HepaRG (AID 2283466)
# Summary of the method: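 qRT-PCR readout of ACLY transcript after 48 h chemical treatment of HepaRG cells; expression normalized to three housekeeping genes. Eight-point half-log series, highest 100 uM, 0.5% DMSO vehicle. Gain or loss fitted against DMSO baseline.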
# [2] = read-out: Peroxisomal acyl-coenzyme A oxidase 1 (ACOX1) gene, ACOX1 (gene 51); experiment: LTEA_HepaRG_ACOX1: Life Technologies and Expression Analysis (LTEA) Assay for Peroxisomal acyl-coenzyme A oxidase 1 (ACOX1) gene using HepaRG (AID 2283467)
# Summary of the method: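 HepaRG, 48 h chemical exposure, 8-pt half-log series from 100 uM top, 0.5% DMSO vehicle, duplicates. Readout: ACOX1 mRNA by Fluidigm qRT-PCR, housekeeping-normalized; bidirectional fit vs DMSO baseline.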
# [3] = read-out: Alkaline Phosphatase, Placental (ALPP) gene, ALPP (gene 250); experiment: LTEA_HepaRG_ALPP: Life Technologies and Expression Analysis (LTEA) Assay for Alkaline Phosphatase, Placental (ALPP) gene using HepaRG (AID 2283468);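 on AC50: differentiated human HepaRG liver cells in serum-free induction medium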
# Summary of the method: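 qRT-PCR readout of ALPP mRNA (Fluidigm TaqMan), normalized to ACTB/GAPDH/POLR2A, after 48 h chemical exposure of HepaRG cells; 8-point half-log series, top 100 uM, 0.5% DMSO vehicle. Bidirectional curve fit versus DMSO baseline.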
# [4] = read-out: Bcl-2 (BAX) gene, BAX (gene 581); experiment: LTEA_HepaRG_BAX: Life Technologies and Expression Analysis (LTEA) Assay for Bcl-2 (BAX) gene using HepaRG (AID 2283470)
# Summary of the method: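 qRT-PCR read-out of BAX mRNA, normalized to three housekeeping genes, after 48 h chemical exposure of human HepaRG cells in serum-free induction medium; eight-point half-log series, top 100 uM, 0.5% DMSO vehicle; bidirectional fit versus DMSO.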
# [5] = read-out: Alpha-fetoprotein (AFP) gene, AFP (gene 174); experiment: LTEA_HepaRG_AFP: Life Technologies and Expression Analysis (LTEA) Assay for Alpha-fetoprotein (AFP) gene using HepaRG (AID 2283472)
# Summary of the method: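 qRT-PCR (Fluidigm TaqMan) readout of AFP transcript, normalized to three housekeeping genes, fitted bidirectionally against 0.5% DMSO baseline. HepaRG cells received chemicals for 48 h in serum-free induction medium, top concentration 100 uM, half-log steps.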
# [6] = read-out: BCL2L11 (gene 10018); experiment: LTEA_HepaRG_BCL2L11: Life Technologies and Expression Analysis (LTEA) Assay for Bcl-2 (BCL2L11) gene using HepaRG (AID 2283473)
# Summary of the method: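 HepaRG, 48 h exposure, 8-pt half-log series from 100 uM in 0.5% DMSO, duplicates; qRT-PCR (Fluidigm TaqMan) for BCL2L11, housekeeping-normalized; bidirectional curve fit relative to DMSO baseline.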
# [7] = read-out: Apolipoprotein A-V (APOA5) gene, APOA5 (gene 116519); experiment: LTEA_HepaRG_APOA5: Life Technologies and Expression Analysis (LTEA) Assay for Apolipoprotein A-V (APOA5) gene using HepaRG (AID 2283474)
# Summary of the method: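 HepaRG, 48 h chemical exposure in serum-free induction medium, 8-pt half-log series (top 100 uM), 0.5% DMSO vehicle, duplicates. Readout: APOA5 mRNA by qRT-PCR, housekeeping-normalized; bidirectional fit vs DMSO baseline.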
# [8] = read-out: Apoptosis regulator Bcl-2 (Homo sapiens) (UniProt P10415); experiment: LTEA_HepaRG_BCL2: Life Technologies and Expression Analysis (LTEA) Assay for Bcl-2 gene using HepaRG (AID 2283475);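 further: BCL2 transcript by TaqMan qRT-PCR normalised to ACTB GAPDH and POLR2A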
# Summary of the method: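 qRT-PCR read-out (Fluidigm TaqMan) of BCL2 transcript, normalised to three housekeeping genes, after 48 h chemical exposure of HepaRG cells; 8-point half-log series, top 100 uM, 0.5% DMSO vehicle. Gain or loss of signal fitted relative to DMSO baseline.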
# [9] = read-out: adenosine kinase (ADK) gene, ADK (gene 132); experiment: LTEA_HepaRG_ADK: Life Technologies and Expression Analysis (LTEA) Assay for adenosine kinase (ADK) gene using HepaRG (AID 2283471)
# Summary of the method: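 ADK expression quantified by qRT-PCR, normalised to three housekeeping genes, after 48 h exposure of HepaRG cells to eight concentrations (top 100 uM, half-log steps, duplicate, 0.5% DMSO). Up- or down-regulation fitted relative to vehicle.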
# Apoptosis regulator Bcl-2 (Homo sapiens), sequence (P10415 whole entry, looked up): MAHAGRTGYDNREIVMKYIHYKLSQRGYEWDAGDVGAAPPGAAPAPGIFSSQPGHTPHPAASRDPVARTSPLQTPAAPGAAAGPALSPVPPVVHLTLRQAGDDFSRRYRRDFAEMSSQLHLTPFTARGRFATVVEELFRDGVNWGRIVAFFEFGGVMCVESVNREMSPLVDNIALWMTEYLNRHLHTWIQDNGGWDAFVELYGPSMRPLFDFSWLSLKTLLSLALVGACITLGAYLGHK
smiles,measurement,setting,value
Oc1ccc(C(c2ccc(O)cc2)(C(F)(F)F)C(F)(F)F)cc1,outcome,[1],inactive
same,AC50,[2],83.8 µM (active)
same,AC50,[3],83 µM (active)
same,outcome,[4],inactive
same,outcome,[5],inactive
same,AC50,[6],78.9 µM (active)
same,outcome,[7],inactive
same,outcome,[8],inactive
Oc1c(Cl)c(Cl)c(Cl)c(Cl)c1Cl,AC50,[1],1.61 µM (active)
same,AC50,[2],3.29 µM (active)
same,AC50,[3],5.48 µM (active)
same,outcome,[4],inactive
same,AC50,[5],3.19 µM (active)
same,AC50,[6],6.24 µM (active)
same,AC50,[7],3.95 µM (active)
same,outcome,[8],inactive
CCCCCCCCCc1ccc(O)cc1,outcome,[1],inactive
same,outcome,[2],inactive
same,outcome,[3],inactive
same,outcome,[4],inactive
same,outcome,[9],inactive
same,outcome,[5],inactive
same,outcome,[6],inactive
same,outcome,[7],inactive
same,outcome,[8],inactive
CO/C=C(/C(=O)OC)c1ccccc1COc1cccc(C(F)(F)F)n1,outcome,[1],inactive
same,AC50,[2],5.3 µM (active)
same,AC50,[3],5.39 µM (active)
same,AC50,[4],9.44 µM (active)
same,AC50,[5],4.93 µM (active)
same,AC50,[6],6.53 µM (active)
same,AC50,[7],9.59 µM (active)
same,AC50,[8],9.33 µM (active)
Cc1cc(O)ccc1Cl,outcome,[1],inactive
same,outcome,[2],inactive
same,outcome,[3],inactive
same,outcome,[4],inactive
same,outcome,[5],inactive
same,outcome,[6],inactive
same,outcome,[7],inactive
same,outcome,[8],inactive
COS(=O)(=O)OC,outcome,[1],inactive
same,outcome,[2],inactive
same,outcome,[3],inactive
same,outcome,[4],inactive
same,outcome,[5],inactive
same,outcome,[6],inactive
same,outcome,[7],inactive
same,outcome,[8],inactive
CCC(C)c1cc([N+](=O)[O-])cc([N+](=O)[O-])c1O (stereo not drawn),outcome,[1],inactive
same,AC50,[2],1.4 µM (active)
same,AC50,[3],1.58 µM (active)
same,AC50,[4],7.23 µM (active)
same,AC50,[5],2.35 µM (active)
same,AC50,[6],1.39 µM (active)
same,AC50,[7],1.58 µM (active)
same,AC50,[8],12.3 µM (active)
ClC1=C(Cl)[C@]2(Cl)[C@@H]3[C@H]4C[C@H]([C@@H]5O[C@H]45)[C@@H]3[C@@]1(Cl)C2(Cl)Cl,outcome,[1],inactive
same,outcome,[2],inactive
same,outcome,[3],inactive
same,outcome,[4],inactive
same,AC50,[5],31.1 µM (active)
same,outcome,[6],inactive
same,AC50,[7],50 µM (active)
same,AC50,[8],9.92 µM (active)
CCOC(=O)C(O)(c1ccc(Cl)cc1)c1ccc(Cl)cc1,outcome,[1],inactive
same,outcome,[2],inactive
same,outcome,[3],inactive
same,outcome,[4],inactive
same,outcome,[5],inactive
same,outcome,[6],inactive
same,outcome,[7],inactive
same,outcome,[8],inactive
